# Reference: PubChem BioAssay AID696 (Sanford-Burnham Center for Chemical Genomics, 2007)
# The whole screen tested about 96,000 compounds, of which about 1,200 (1.2%) were called active. Cut-off read from the data, not from the text of the source: active = activation fold above about 2; inactive = the rest. Shown is part of a subset that was picked to be rich in actives.
# Biological target: Alkaline phosphatase, placental type (Homo sapiens) (UniProt P05187)
# Test: activation of human placental alkaline phosphatase – biochemical, luminescence, HTS (AID 696)
# Conditions: purified PLAP enzyme, luminescent substrate read-out; at 20 µM; stronger effect = higher value
# Alkaline phosphatase, placental type (Homo sapiens), sequence (P05187 whole entry, looked up): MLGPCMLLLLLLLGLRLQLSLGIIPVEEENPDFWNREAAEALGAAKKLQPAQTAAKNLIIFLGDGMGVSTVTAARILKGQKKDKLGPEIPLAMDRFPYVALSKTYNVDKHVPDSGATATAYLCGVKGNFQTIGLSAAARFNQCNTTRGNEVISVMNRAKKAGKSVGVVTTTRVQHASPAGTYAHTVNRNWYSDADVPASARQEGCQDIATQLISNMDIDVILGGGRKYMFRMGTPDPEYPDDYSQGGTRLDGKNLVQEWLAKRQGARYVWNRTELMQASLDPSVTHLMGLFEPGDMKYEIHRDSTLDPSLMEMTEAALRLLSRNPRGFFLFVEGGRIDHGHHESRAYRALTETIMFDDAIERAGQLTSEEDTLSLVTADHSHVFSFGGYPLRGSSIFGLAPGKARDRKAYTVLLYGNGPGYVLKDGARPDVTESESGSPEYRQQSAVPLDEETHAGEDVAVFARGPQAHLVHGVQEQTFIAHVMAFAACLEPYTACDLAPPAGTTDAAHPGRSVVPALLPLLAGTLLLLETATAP
row,SMILES,activation fold
1,Cc1ccc(C(C(=O)NC2CCCC2)N(Cc2ccco2)C(=O)CCC(=O)Nc2ccccn2)cc1 (stereo not given),1.7 (inactive)
2,O=C(CN1CCN(c2ccccn2)CC1)NC1CCCCC1,1.1 (inactive)
3,CCOC(=O)c1nnn(-c2nonc2-n2cccc2)c1CN1CCC(C(=O)OCC)CC1,1.2 (inactive)
4,Cc1cc([N+](=O)[O-])ccc1NCc1cccc([N+](=O)[O-])c1,1 (inactive)
5,Cc1ccccc1NC(=O)c1ccccc1NS(=O)(=O)c1cccc2cccnc12,1.3 (inactive)
6,O=C(NCCCN1CCOCC1)c1cc2c(s1)CCC2,1.3 (inactive)
7,O=C(Nc1ccc2c(c1)OCCO2)c1ccc(Cl)c(S(=O)(=O)N2CCCCC2)c1,1.7 (inactive)
8,CCOC(=O)N1CCN(C(c2cccnc2)c2ccc3cccnc3c2O)CC1 (stereo not given),2.2 (active)
9,CCCN1CCN(CCCNC(=O)CN2C(=O)COc3ccccc32)CC1,1.2 (inactive)
10,COC(=O)c1ccccc1NC(=O)CN(Cc1ccc(Cl)cc1)S(C)(=O)=O,1.5 (inactive)
11,Cc1[nH][nH]c(=O)c1N=Nc1ccccc1,1.1 (inactive)
12,CCCc1ccc(OCC(=O)NNC(=S)NC(=O)c2ccco2)cc1,1.2 (inactive)
13,CCOC(=O)N1CCN(C(=O)CSc2ccc(Cl)cc2)CC1,1.4 (inactive)
14,Cn1c(N)c(C(=O)COC(=O)C23CC4CC(CC(C4)C2)C3)c(=O)n(C)c1=O,1.9 (inactive)
15,O=c1cc(N2CCN(Cc3ccccc3)CC2)c(-c2ccccc2)n[nH]1,1 (inactive)
16,O=C(NCCN1C(=O)C2C3C=CC(C3)C2C1=O)Nc1ccccn1 (stereo not given),1.1 (inactive)
17,CCCc1nnc(NC(=O)CN2C(=O)c3ccccc3S2(=O)=O)s1,2.2 (active)
18,O=C(Nc1nnc(SCc2ccccc2)s1)c1ccco1,1.1 (inactive)
19,O=C1C2C3C=CC(C4CC34)C2C(=O)N1/N=C/c1ccc(-c2ccccc2[N+](=O)[O-])o1 (stereo not given),0.9 (inactive)
20,Oc1c(C(c2ccco2)N2CCC3(CC2)OCCO3)sc2ncnn12 (stereo not given),1.7 (inactive)
21,O=C(Nc1cccc(Cl)c1)Nc1nnc(-c2ccccc2)o1,1.1 (inactive)
22,CC(C)(C)c1ccc(C(=O)NNC(=O)Cc2ccccc2)cc1,2.1 (active)
23,COCCn1c(C)cc(C2=NNC(=Nc3ccc(F)cc3)SC2)c1C,1.2 (inactive)
24,Cc1cccc(NC(=O)CSc2nnc(CCCCCNC(=O)OC(C)(C)C)o2)c1C,2.4 (active)
25,COc1ccccc1NC(=O)CN1CCN(S(=O)(=O)c2ccc(Br)cc2)CC1,1 (inactive)
26,COCCCNCC(=O)Nc1sc(C)c(C)c1C(=O)OC,2.2 (active)
27,COc1ccc(C2=NOC3(CC(=O)N(c4ccc(C)cc4)C3=O)C2)cc1 (stereo not given),1.2 (inactive)
28,COc1ccccc1OCc1nc2ccccc2s1,1 (inactive)
29,O=C(CCOc1ccccc1)NCc1ccccc1,0.8 (inactive)
30,COc1ccc(CC(=O)Nc2nc3n(n2)C(c2ccccc2)CC(=O)N3)cc1OC (stereo not given),1.5 (inactive)
